Laboratory results published in PubChem BioAssay AID1508600 (Functional Genomics Laboratory (NCATS/FGL), 2020).
Hit rate of the full screen: of about 53,000 sequences, about 3,700 (7%) were called active. Only a selection was taken, and actives are over-represented in it overall. Values without a mark were called inactive.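 How the source made its calls: active means gene knockdowns whose robust z-score for IL-1 alpha signal is at least 2 or at most -2, so actives lie on both sides; inactive means the rest.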

Assay: Components of the Cytosolic LPS Sensing Pathway: Gene Identification via Genome-wide siRNA Screen;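 further: robust z of the log signal after scaling to non-targeting control siRNA wells of the plate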
Details: RAW264.7 macrophages, IL-1a HTRF, actives lie on both sides, screened at 100 nM (by protocol), cells primed 5 h with Pam3CSK4 first
How it was run: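 IL-1a HTRF of supernatants after 24 hour LipidA transfection of Pam3CSK4-primed (5 hours) RAW264.7 cells, 48h post-siRNA transfection (100 nM). Scores: percent of plate negative-control median, then log-based robust z-score.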
Work on GCGGCAAUUCAAAUGAGUCTT against Rnf14 yielded a z-score of 1.2.
Sequence GGCUCUCUGAGGAUUCGAATT against 4930544M13Rik has a z-score of -0.209.
In the case of GGGACUGGACCCAUACAAUTT against Cox5b, the z-score is reported as 4.27 (active).
With GGACAAUUAACGAUCCCACTT against Pdxp the z-score was -2.58 (active).
For GCUCUUGAAAUUUCACUCUTT against Ide, the z-score was 2.1 (active).
With GCAGAGAGGAUAACUGACCTT against Slc25a44 the z-score was -0.723.
Work on GCUCCUACAGAGAAUAAGATT against Eny2 yielded a z-score of -1.7.
For GGGAAUCUUGGCAUGAUGGTT against Olfr1030, the z-score was -0.325.
GGAAGAUCUCAGUGAGCAUTT against Gpcpd1 gave a z-score of 0.69.
GGAUUCUGAAAUCAGUGCUTT against Capn8 showed a z-score of 1.52.
GCUGAGAGGUAAAGACACATT against Cntd1 gave a z-score of 0.116.
CGGGUAAUAUUCUUUUCAATT against Rex2 showed a z-score of 1.76.
In the case of CCCGUACAUUGAGUGCAAUTT against 6330403K07Rik, the z-score is reported as 0.414.
With GGCUCUAACAUGACAAUUUTT against Hyal1 the z-score was -0.251.
For CGAAGGGAAGCAAAAUACATT against Bend5, the z-score was 2.11 (active).
Work on CCAGAAGUUAGAACAGUUCTT against Rp9 yielded a z-score of 1.49.
Work on GGUGACACAGCUGCUUUUCTT against Dact2 yielded a z-score of 0.107.
CCAUCUCAUCCCACGACACTT against Mrgprx1 gave a z-score of -0.334.
With GGACAUUUUCUUUGGAAAATT against Ccnl1 the z-score was 0.194.
For GCACCUGAUUAAGUUGCAUTT against Med15, the z-score was -2.11 (active).
For GCAGUUCAAGUCUUGAAUATT against Olfr934, the z-score was -1.09.
Work on “GGAGAAGUGGUAGAAACUGTT against Brd8” yielded a z-score of -1.3.
With CCGAUUAAAAGAGUGUUUGTT against Nudt8 the z-score was 1.85.
In the case of CCCUCUUAGGAGCUAGUGATT against Atp2b4, the z-score is reported as -1.85.
In the case of GGAUUUUGUCGGCAAGGCCTT against Ap5s1, the z-score is reported as -3.12 (active).
For GGUCCUGUUGAGAAUUUAATT against Zdhhc15, the z-score was 0.464.
With GGGUCCUUUUUCACAUGGUTT against Asph the z-score was 2.82 (active).
For GGUGGACUUCAUGUAGAUUTT against Eif3m, the z-score was -1.07.
With GGAAUAAUCCCAGUUCUCUTT against Tmem101 the z-score was -1.04.
Sequence GGCAAUGAGUCUGACCUCUTT against Capg has a z-score of -1.39.
Work on GGAAAAAUUAGACCGUGAGTT against Pcdhb4 yielded a z-score of -0.299.
In the case of GGUUCAAAGUUCUAGCUAATT against Adss, the z-score is reported as -0.25.
For GGCUCGGUAUCGUUUUUCATT against Arl3, the z-score was 0.841.
GGUUUUAUUUGGGAUUAGCTT against Arfgap2 showed a z-score of 0.327.
Work on GGAGAGGAAAAUUGUAUUUTT against Alox12 yielded a z-score of -0.037.
With GGUCAAUGAACAGCACCGGTT against Igfbp2 the z-score was 0.723.
GCAGGUUGCACCAUGUAGATT against Slc25a42 gave a z-score of 0.701.
GGUUGGUCAGAUGAAGGGUTT against Adgrf3 showed a z-score of -0.638.
GGUGUUUUAUACACUCUGUTT against Mgme1 gave a z-score of -1.85.
With GGAGAUUGAUGAGCAUGCCTT against Rab40b the z-score was -2.15 (active).
Sequence GCAGAGGUACGUGUUUGACTT against Gdf5 has a z-score of 0.933.
Work on GGGAAAUCUAUUUUUGUGATT against Mob3c yielded a z-score of -1.77.
GGCAGUCAACAAAGAAGACTT against Metap1d showed a z-score of -0.711.
GGCCAAUUUCUUCACUUCUTT against Ints11 gave a z-score of -0.809.
Work on GCCAGUAGUAGUAGAAUAATT against Gm4841 yielded a z-score of 0.997.
Work on CGACAUUGAUAUCGUGCGCTT against Gadd45g yielded a z-score of -0.827.
For GGUUGAGUUGGAUGACCUUTT against Lsm10, the z-score was -1.91.
Work on CCAGACGAGGAGAACAUCATT against Samd4b yielded a z-score of -0.111.
Work on GAUACAGACCUUGCUCUUCTT against Olfr714 yielded a z-score of -0.421.
For GGCUAAGGAAUGUCAAUAATT against Dnajc5g, the z-score was 0.0787.
For CCUUGUUGUGACAAGCUUUTT against Rchy1, the z-score was -0.362.
GAUCGAAGCCUAAGACCGCTT against Cypt3 showed a z-score of -0.578.
CCAGGGUGGUCUUUUGAAGTT against Eif1 showed a z-score of -1.66.
GCCAUAUGAUAAUAUAGAGTT against Gbp6 showed a z-score of -0.574.
In the case of GUUACACAGGAGUGUGUAATT against Rnase2a, the z-score is reported as 0.573.
In the case of GGAACAUCCAUGUAUUCAATT against Ube2l3, the z-score is reported as 0.76.
In the case of GGUAAAGAAAUCCUUCAAATT against Syt6, the z-score is reported as 2.1 (active).
For GGAAUUCAUGAAGUAUAACTT against Myo5c, the z-score was 0.941.
Sequence GGAGGAAUACAAAUUCAAGTT against Vamp5 has a z-score of 1.37.
With GGUUUGGUGUCAGAUGUCATT against Olfr1182 the z-score was -2.32 (active).
For GGUCUUCAUGGUCAAAGUGTT against Fzd10, the z-score was 2.11 (active).
Work on GGAAUCAGCAAUGGACCCUTT against Parn yielded a z-score of -0.818.
For GGAAUGGUCCCUCCAAUGATT against Prpf40b, the z-score was 2.38 (active).
Work on GGAGAGCCUUAUUCAUCGCTT against H2-DMb2 yielded a z-score of -0.0566.
With GGGAUCAGGCCAUUUCCAUTT against Vav2 the z-score was 2.26 (active).
Sequence CCAGUUUGGUAAUCAUGAATT against Cyb561d2 has a z-score of -0.244.
GGUGCCAUCCCAAACUUUATT against Frat2 gave a z-score of 0.788.
With GGAUCUGAGCCUUAACAAGTT against Lpcat3 the z-score was 2.92 (active).
Sequence GGAUCACUCUAAUUCAGAUTT against Fcamr has a z-score of 1.93.
